According to PubChem BioAssay:
The source made the active and inactive calls. Unless noted, how the calls were made is not given here.

How the values were obtained:
[1] = A549 cell viability effects, profiling panel, calcein-AM fluorescence, 48 h, basal (AID 1162); details: higher = more signal; further: test concentration not given here
[2] = adipocyte viability effects, profiling panel, cell-based, 3T3-L1 adipocytes, calcein-AM fluorescence, 48 h, basal (AID 1163); details: 3T3-L1 adipocytes viability, higher = more signal; further: test concentration not given here
[3] = HepG2 cell viability effects, profiling panel, calcein-AM fluorescence, 48 h, basal (AID 1164); details: higher = more signal; further: test concentration not given here
[4] = MM1S cell viability effects, profiling panel, calcein-AM fluorescence, 48 h, basal (AID 1165); details: higher = more signal;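 further: viability of MM1S multiple myeloma cells under basal unstimulated conditions; test concentration not given here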
[5] = basal RPMI8226 viability, no added stimulus, profiling panel, cell-based, calcein-AM fluorescence, 48 h, PK04 Diversity Set (AID 1166); details: RPMI8226 myeloma viability, higher = more signal;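 further: cells grown under basal conditions without added stimulus; test concentration not given here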
[6] = basal HepG2 mitochondrial membrane potential changes, profiling panel, cell-based, JC-1 fluorescence, 24 h, 100 nL compound (AID 1167); details: higher = more signal; further: test concentration not given here
[7] = basal 3T3-L1 adipocyte mitochondrial potential changes, profiling panel, cell-based, JC-1 fluorescence, 3T3-L1 adipocytes, 24 h, 100 nL compound (AID 1168); details: JC-1 mitochondrial fluorescence, higher = more signal, called active from +8 up or from −8 down; further: test concentration not given here
[8] = basal RPMI8226 mitochondrial membrane potential changes, profiling panel, cell-based, JC-1 fluorescence, 24 h, 100 nL compound (AID 1169); details: RPMI8226 myeloma, JC-1 mitochondrial potential fluorescence, higher = more signal; further: test concentration not given here
[9] = basal MM1S mitochondrial membrane potential changes, profiling panel, cell-based, JC-1 fluorescence, 24 h, 100 nL compound (AID 1170); details: higher = more signal; further: test concentration not given here
[10] = A549 lung cancer cell viability effects, profiling panel, resazurin fluorescence, 24 h, PK04 Diversity Set (AID 1171); details: higher = more signal, called active from +8 up or from −8 down; further: test concentration not given here
[11] = HepG2 liver cancer cell viability effects, profiling panel, resazurin fluorescence, 24 h, PK04 Diversity Set (AID 1172); details: higher = more signal; further: test concentration not given here
[12] = basal S. cerevisiae growth modulation, no modifier, primary screen, OD600, strain BY4716, 24 h, basal condition (AID 1173); details: OD600, 24 h, higher = more signal, called active from +8 up or from −8 down
[13] = MM1S myeloma cell viability, profiling panel, resazurin fluorescence, basal, 24 h, PK04 Diversity Set (AID 1174); details: higher = more signal, called active from +8 up or from −8 down;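 further: MM1S multiple myeloma cell line; test concentration not given here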
[14] = target: Dihydroorotate dehydrogenase (quinone), mitochondrial (Plasmodium falciparum (isolate 3D7)) (UniProt Q08210); experiment: PfDHODH enzyme inhibitors, primary screen, biochemical, C-terminal His tag, absorbance 600 nm (AID 1175); details: DCIP absorbance 600 nm, higher = more signal, called active from +8 up or from −8 down;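 further: recombinant parasite enzyme with a five histidine tag at its C terminus; test concentration not given here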
Sequence of Dihydroorotate dehydrogenase (quinone), mitochondrial (Plasmodium falciparum (isolate 3D7)) (Q08210 whole entry, looked up): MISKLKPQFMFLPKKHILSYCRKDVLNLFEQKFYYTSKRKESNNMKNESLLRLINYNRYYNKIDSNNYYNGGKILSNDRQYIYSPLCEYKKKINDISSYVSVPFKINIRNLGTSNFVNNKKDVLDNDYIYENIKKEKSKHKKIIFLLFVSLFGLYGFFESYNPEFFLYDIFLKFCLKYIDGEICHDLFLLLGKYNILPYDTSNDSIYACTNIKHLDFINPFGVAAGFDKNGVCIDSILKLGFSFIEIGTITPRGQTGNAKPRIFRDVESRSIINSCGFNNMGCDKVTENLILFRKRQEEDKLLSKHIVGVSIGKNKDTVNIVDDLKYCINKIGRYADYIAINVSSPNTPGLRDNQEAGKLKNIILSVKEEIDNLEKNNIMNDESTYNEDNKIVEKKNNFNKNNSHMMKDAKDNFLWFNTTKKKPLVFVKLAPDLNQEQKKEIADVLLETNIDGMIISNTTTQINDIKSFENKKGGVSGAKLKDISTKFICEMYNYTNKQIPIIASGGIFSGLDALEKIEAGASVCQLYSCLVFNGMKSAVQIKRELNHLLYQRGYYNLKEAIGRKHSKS

[15] = P. aeruginosa biofilm formation inhibitors, primary screen, strain PAO1, LB-PBS medium, absorbance 600 nm (AID 1176); further: test concentration not given here; details: P. aeruginosa PAO1 growth/biofilm, A600, 12 h; higher = more signal
[16] = S. cerevisiae RM11-1a growth modifiers, primary screen, strain RM11-1a, OD600, basal, 24 h (AID 1177); details: OD600, 24 h, higher = more signal, called active from +8 up or from −8 down;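 further: cultures grown under basal conditions with no added stressor; test concentration not given here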
[17] = E. coli acrAB mutant growth effects, primary screen, E. coli filamentation inducers, strain DRC39, OD650, 24 h (AID 1178); details: higher = more signal, called active from +8 up or from −8 down;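 further: growth measured as culture turbidity by optical density at 650 nm; test concentration not given here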
[18] = E. coli acrAB mutant growth effects, primary screen, E. coli filamentation inducers, strain DRC39, OD650, 48 h (AID 1179);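 further: screen aims at cell division blockers that make cells filament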; details: E. coli DRC39 delta-acrAB growth, higher = more signal, called active from +8 up or from −8 down
[19] = RPMI8226 myeloma cell viability, profiling panel, resazurin fluorescence, basal, 24 h, PK04 Diversity Set (AID 1180); details: higher = more signal;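 further: RPMI8826 multiple myeloma cell line at 5000 cells per well; test concentration not given here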
[20] = target: E3 ubiquitin-protein ligase XIAP (Homo sapiens) (UniProt P98170); experiment: XIAP binders, primary screen, biophysical, small-molecule microarray, fluorescence 635 nm (AID 1181); details: small-molecule microarray binding, higher = more signal;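 further: score merges 667 nm emission and signal to noise over triplicate slides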
Sequence of E3 ubiquitin-protein ligase XIAP (Homo sapiens) (P98170 whole entry, looked up): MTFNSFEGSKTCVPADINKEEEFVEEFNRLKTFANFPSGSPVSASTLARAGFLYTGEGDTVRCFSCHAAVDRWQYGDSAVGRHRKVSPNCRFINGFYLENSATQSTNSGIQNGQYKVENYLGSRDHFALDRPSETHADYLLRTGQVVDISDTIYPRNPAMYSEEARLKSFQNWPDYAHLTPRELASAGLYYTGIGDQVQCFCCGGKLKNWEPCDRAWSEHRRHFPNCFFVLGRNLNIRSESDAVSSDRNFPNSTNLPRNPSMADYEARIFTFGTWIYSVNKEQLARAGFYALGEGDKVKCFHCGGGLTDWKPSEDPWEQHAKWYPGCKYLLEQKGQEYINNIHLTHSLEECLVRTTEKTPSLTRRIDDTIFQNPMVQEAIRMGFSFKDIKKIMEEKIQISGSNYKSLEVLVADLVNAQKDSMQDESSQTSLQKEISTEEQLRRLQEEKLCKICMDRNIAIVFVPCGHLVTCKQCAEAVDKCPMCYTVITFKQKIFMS

C=CCOC(=O)[C@H]1[C@@H]2C(=O)O[C@@H](c3ccccc3)[C@@H](c3ccccc3)N2[C@@H](c2ccc(OCCOC(=O)[C@H]3C[C@H]4C(=O)N[C@@H](CCCCNC(C)=O)C(=O)N4[C@H]3c3ccc(O)cc3)cc2)[C@]12C(=O)Nc1ccc(I)cc12
z-score [1]: -0.143 | z-score [2]: -0.0346 | z-score [3]: -0.251 | z-score [4]: -2.94 | z-score [5]: -2.69 | z-score [6]: 1.46 | z-score [7]: 0.585 (inactive) | z-score [8]: -0.538 | z-score [9]: -1.44 | z-score [10]: 0.974 (inactive) | z-score [11]: 0.452 | z-score [12]: -0.371 (inactive) | z-score [13]: -1.18 (inactive) | composite z-score [14]: -0.325 (inactive) | z-score [15]: 1.14 (inactive) | z-score [16]: 1.38 (inactive) | z-score [17]: -1.83 (inactive) | z-score [18]: -1.16 (inactive) | z-score [19]: -0.745 | composite z-score [20]: -0.0784

C=CC(=C)[C@H]1Oc2ccccc2S(=O)(=O)N2CCC[C@@H]12
z-score [1]: 0.159 | z-score [2]: 0.0997 | z-score [3]: -1.23 | z-score [4]: -0.391 | z-score [5]: -1.64 | z-score [6]: -0.708 | z-score [7]: -0.0333 (inactive) | z-score [8]: -0.295 | z-score [9]: 0.941 | z-score [10]: 0.0255 (inactive) | z-score [11]: -0.702 | z-score [12]: -3 (inactive) | z-score [13]: -0.205 (inactive) | composite z-score [14]: 0.742 (inactive) | z-score [15]: -0.389 (inactive) | z-score [16]: -0.377 (inactive) | z-score [17]: -0.553 (inactive) | z-score [18]: -0.84 (inactive) | z-score [19]: -0.973 | composite z-score [20]: -0.02

O=C(NCCO)C1=C[C@H](Oc2ccccc2I)[C@@H](O)[C@H](N(Cc2ccco2)C(=O)Cc2ccccc2)C1
z-score [1]: -0.22 | z-score [2]: 1.31 | z-score [3]: -0.902 | z-score [4]: 0.426 | z-score [5]: -1.94 | z-score [6]: -0.217 | z-score [7]: -0.166 (inactive) | z-score [8]: -0.084 | z-score [9]: 0.559 | z-score [10]: -1.35 (inactive) | z-score [11]: -1.23 | z-score [12]: -0.279 (inactive) | z-score [13]: -0.123 (inactive) | composite z-score [14]: 1.06 (inactive) | z-score [15]: -0.848 (inactive) | z-score [16]: 0.552 (inactive) | z-score [17]: -0.49 (inactive) | z-score [18]: -0.666 (inactive) | z-score [19]: -0.328 | composite z-score [20]: -0.052

C=CCNC(=O)[C@@H]1[C@H]2C(=O)O[C@H](c3ccccc3)[C@H](c3ccccc3)N2[C@H](c2ccc(O)cc2)[C@@]12C(=O)Nc1ccc(C#CCNC(N)=O)cc12
z-score [1]: 0.0067 | z-score [2]: 1.09 | z-score [3]: 0.767 | z-score [4]: -0.925 | z-score [5]: -0.179 | z-score [6]: -1.14 | z-score [7]: -1.07 (inactive) | z-score [8]: -0.994 | z-score [9]: 0.435 | z-score [10]: 0.552 (inactive) | z-score [11]: -0.361 | z-score [12]: 0.295 (inactive) | z-score [13]: 0.194 (inactive) | composite z-score [14]: -0.433 (inactive) | z-score [15]: 0.0485 (inactive) | z-score [16]: 0.24 (inactive) | z-score [17]: -0.0851 (inactive) | z-score [18]: -0.124 (inactive) | z-score [19]: 0.221 | composite z-score [20]: -0.33

C=C(/C(=C/C[C@H](OC(C)=O)c1ccc(CO)o1)c1cc(C(=O)OC)ccc1OC)C(C)C
z-score [1]: -0.431 | z-score [2]: 1.4 | z-score [3]: -0.812 | z-score [4]: -2.37 | z-score [5]: -2.03 | z-score [6]: 0.256 | z-score [7]: 1.13 (inactive) | z-score [8]: 0.104 | z-score [9]: -0.227 | z-score [10]: -0.369 (inactive) | z-score [11]: -0.783 | z-score [12]: 0.18 (inactive) | z-score [13]: -1.14 (inactive) | composite z-score [14]: -3.65 (inactive) | z-score [15]: -0.0342 (inactive) | z-score [16]: 0.447 (inactive) | z-score [17]: -1.42 (inactive) | z-score [18]: -0.94 (inactive) | z-score [19]: -1.34 | composite z-score [20]: -0.0807

COCCCNC(=O)[C@@]1(C)c2ccccc2C(=O)N(C(C)C)[C@H]1c1ccc(CO)cc1
z-score [1]: -0.276 | z-score [2]: -0.208 | z-score [3]: -0.51 | z-score [4]: 0.0651 | z-score [5]: 0.532 | z-score [6]: 0.043 | z-score [7]: 0.304 (inactive) | z-score [8]: 0.887 | z-score [9]: -0.441 | z-score [10]: 0.601 (inactive) | z-score [11]: -0.104 | z-score [12]: 0.836 (inactive) | z-score [13]: -0.18 (inactive) | composite z-score [14]: 0.663 (inactive) | z-score [15]: 0.208 (inactive) | z-score [16]: 1.24 (inactive) | z-score [17]: 0.32 (inactive) | z-score [18]: -0.279 (inactive) | z-score [19]: -0.316 | composite z-score [20]: 0.109

O=C1C[C@@](C(=O)NCCN2CCOCC2)(c2ccc([N+](=O)[O-])cc2)[C@@H](c2ccc(CO)cc2)N1CC12CC3CC(CC(C3)C1)C2
z-score [1]: -2.97 | z-score [2]: 0.0433 | z-score [3]: -3 | z-score [4]: -3.83 | z-score [5]: -4.23 | z-score [6]: -2.04 | z-score [7]: -0.907 (inactive) | z-score [8]: -0.893 | z-score [9]: -0.615 | z-score [10]: -2.06 (inactive) | z-score [11]: -2.48 | z-score [12]: -11.2 (active) | z-score [13]: -3.17 (inactive) | composite z-score [14]: -0.601 (inactive) | z-score [15]: 0.733 (inactive) | z-score [16]: 1.77 (inactive) | z-score [17]: -0.924 (inactive) | z-score [18]: -1.66 (inactive) | z-score [19]: -3.82 | composite z-score [20]: -0.182

COC(=O)[C@@]1(Cc2ccccc2)[C@H]2c3cc(C(=O)N(C)C)n(Cc4ccsc4Br)c3C[C@H]2CN1C(=O)c1ccccc1
z-score [1]: 0.209 | z-score [2]: -1.34 | z-score [3]: 0.369 | z-score [4]: -1.13 | z-score [5]: -1.34 | z-score [6]: 1.17 | z-score [7]: 0.332 (inactive) | z-score [8]: -0.776 | z-score [9]: -2 | z-score [10]: -2.34 (inactive) | z-score [11]: -1.77 | z-score [12]: 1.92 (inactive) | z-score [13]: -1.74 (inactive) | composite z-score [14]: 0.486 (inactive) | z-score [15]: 0.467 (inactive) | z-score [16]: 1.24 (inactive) | z-score [17]: 0.156 (inactive) | z-score [18]: 0.0523 (inactive) | z-score [19]: -3.12 | composite z-score [20]: 0.0496
